The results in this text go back to PubChem BioAssay (Tox21).

“And” between values parts separate entries of the source, which are not always exact repeats. Identical values can stand only once. Results filed as inconclusive are left out. Entries that show only a call come without a potency. Some structures have more than one record in an assay (separate samples or runs), and their calls can disagree. The source made the active and inactive calls. Unless noted, calls follow the shape of the dose curve; as a rule, active = well fitted curve in the direction sought with a large enough effect in the repeat runs; inconclusive = weak or mixed curves; inactive = no such curve, though single readings can be large; an effect the other way counts as inactive or inconclusive.
Potency is read from the fitted curve at half-maximal effect.

The target in one experiment is Retinoic acid receptor RXR-alpha (Homo sapiens) (UniProt P19793). Put plainly: qHTS assay to identify small molecule agonists of the RXR signaling pathway (AID 1159527; calls by dose curve; also: nearly all actives have a fitted effect of over 35% in size). As to conditions: HEK293T RXRa-UAS-bla, beta-lactamase ratio, 16 h; series mostly up to 76.8 µM. The method in brief: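 Agonist-mode beta-lactamase reporter assay: HEK 293T RXR-alpha-UAS-bla cells treated 16 hr at 37 C with compounds, 9-cis retinoic acid as positive control. LiveBLAzer FRET substrate, 405 nm excitation, 460/530 nm emission.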
Sequence of Retinoic acid receptor RXR-alpha (Homo sapiens) (P19793 whole entry, looked up): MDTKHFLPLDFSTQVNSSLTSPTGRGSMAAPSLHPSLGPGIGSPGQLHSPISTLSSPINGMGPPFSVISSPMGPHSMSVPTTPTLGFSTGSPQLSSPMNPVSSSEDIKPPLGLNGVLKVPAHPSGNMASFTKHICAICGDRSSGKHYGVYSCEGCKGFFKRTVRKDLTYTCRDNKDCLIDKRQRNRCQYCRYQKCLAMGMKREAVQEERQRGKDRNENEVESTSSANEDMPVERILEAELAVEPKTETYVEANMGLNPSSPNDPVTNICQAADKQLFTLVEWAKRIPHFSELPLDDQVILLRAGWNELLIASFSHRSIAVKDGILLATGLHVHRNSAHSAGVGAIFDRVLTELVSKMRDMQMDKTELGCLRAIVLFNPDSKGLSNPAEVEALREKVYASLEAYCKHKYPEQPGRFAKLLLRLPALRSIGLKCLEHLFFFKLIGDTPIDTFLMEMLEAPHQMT
A general note: Quantitative high-throughput screening tests each substance at several concentrations.
On to `COc1ccc(C(=O)c2ccccc2O)c(O)c1`, for which the Potency result was “inactive”.
`CCCCCC=O`: the Potency entry was “inactive”.
Turning to `C=C[C@@]1(C)CC(=O)[C@]2(O)[C@@]3(C)[C@@H](O)CCC(C)(C)[C@@H]3[C@H](O)[C@H](OC(C)=O)[C@@]2(C)O1`, the Potency was 12.3 µM (active).
Still for that read-out and setting: as for `OC[C@@H](O)[C@@H](O[C@@H]1O[C@H](CO)[C@H](O)[C@H](O)[C@H]1O)[C@H](O)[C@@H](O)CO`, the entry is “inactive”; as for `Nc1cc([N+](=O)[O-])ccc1C(=O)O`, “inactive”.
Still for that read-out and setting: with `Nc1ccc2c(O)cc(S(=O)(=O)O)cc2c1` the entry was “inactive”; with `C=CCOC(=O)C(=C)C`, “inactive”.
The same measure, in the same setting: as for `Cc1ccc(N)c([N+](=O)[O-])c1`, the entry is “inactive”; as for `O=C(O)c1ccc(O)cc1`, “inactive”; as for `O=C1OC2(c3ccccc31)c1cc(I)c(O)c(I)c1Oc1c2cc(I)c(O)c1I`, “inactive”.
With `IC(I)I`, the Potency entry is “inactive”.
For `CCCCCCC(C)O` (centres undefined), the Potency was 17.7 µM (active) and inactive.
The same measure, in the same setting: as for `CCCCCCCCCCC(CO)CCCCCCCC` (centres undefined), the entry is “inactive”; as for `C=CC(=O)OCCCC`, “inactive”.
Consider `CCCCCC1C(=O)CCC1CC(=O)OC` (centres undefined), for which the Potency result is “inactive”.
As for `FC(F)(F)C(Cl)Br` (centres undefined), the Potency entry was “inactive”.
On the same count and under the same terms, as for `CC1(C)NC(=O)N(c2ccc([N+](=O)[O-])c(C(F)(F)F)c2)C1=O`, the entry is “inactive”; as for `CCCCCCCC/C=C\CCCCCCCC(=O)O`, “inactive”; as for `CC(=O)[C@@]1(O)CC[C@H]2[C@@H]3C[C@H](C)C4=CC(=O)C=C[C@]4(C)[C@@]3(F)[C@@H](O)C[C@@]21C`, “inactive”.
Take `Cc1cccc(Nc2ccccc2C(=O)O)c1C`: the Potency result is “inactive”.
For the molecule `CC(C)[C@@H]1CC[C@@H](C)CC1=O`, the Potency result was “inactive”.
As to `O=C(O)COCCN1CCN(C(c2ccccc2)c2ccc(Cl)cc2)CC1` (centres undefined), the Potency result is “inactive”.
Still for that read-out and setting: as for `Cc1ccc(S(=O)(=O)NCl)cc1`, the entry is “inactive”; as for `c1ccc2cc3ccccc3cc2c1`, “inactive”; as for `O=S1(=O)CCCO1`, “inactive”.
The same measure, in the same setting: as for `Nc1ccc(O)c(N)c1`, the entry is “inactive”; as for `C=CN1CCCC1=O`, “inactive”.
Still for that read-out and setting: with `Cc1ccc(C(C)(C)C)cc1` the entry was “inactive”; with `Cc1ccc(C(C)(C)C)c(O)c1`, “inactive”.
As for `C=C[Si](OCCOC)(OCCOC)OCCOC`, the Potency entry is “inactive”.
The same measure, in the same setting: with `Cc1ccc(C)c(O)c1` the entry was “inactive”; with `NCCN`, “inactive”.

System in a further experiment: not listed separately
In words: qHTS assay to identify small molecule agonists of the RXR signaling pathway - cell viability counter screen (AID 1159529). Also: nearly all actives have a fitted effect of over 50% in size. The note with it: RXR-alpha-bla HEK293T viability, CellTiter-Glo, 16 h; series mostly up to 76.8 µM. The method in brief:
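CellTiter-Glo luminescence gave viability in the wells also read for beta-lactamase. Cells (RXR-alpha-UAS-bla HEK 293T, 2% charcoal-stripped FBS medium) had 5 hr plating, then 16 hr compound exposure at 37 C; tetraoctyl ammonium bromide served as positive control.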
Regarding `COc1ccc(C(=O)c2ccccc2O)c(O)c1`, the Potency result was “inactive”.
The same measure, in the same setting: with `CCCCCC=O` the entry was “inactive”.
Still for that read-out and setting: as for `C=C[C@@]1(C)CC(=O)[C@]2(O)[C@@]3(C)[C@@H](O)CCC(C)(C)[C@@H]3[C@H](O)[C@H](OC(C)=O)[C@@]2(C)O1`, the figure is 11 µM (active) and 7.56 µM (active).
On to `CC(=O)O[C@]1(C(C)=O)CC[C@H]2[C@@H]3C=C(Cl)C4=CC(=O)CC[C@]4(C)[C@H]3CC[C@@]21C`, for which the Potency result was “inactive”.
Same read-out and setting: as for `OC[C@@H](O)[C@@H](O[C@@H]1O[C@H](CO)[C@H](O)[C@H](O)[C@H]1O)[C@H](O)[C@@H](O)CO`, the entry is “inactive”; as for `Nc1cc([N+](=O)[O-])ccc1C(=O)O`, “inactive”.
Turning to `Nc1ccc2c(O)cc(S(=O)(=O)O)cc2c1`, the Potency entry is “inactive”.
On the same count and under the same terms, with `C=CCOC(=O)C(=C)C` the entry was “inactive”; with `Cc1ccc(N)c([N+](=O)[O-])c1`, “inactive”; with `O=C(O)c1ccc(O)cc1`, “inactive”.
On the same count and under the same terms, with `O=C1OC2(c3ccccc31)c1cc(I)c(O)c(I)c1Oc1c2cc(I)c(O)c1I` the entry was “inactive”; with `IC(I)I`, “inactive”; with `CCCCCCC(C)O` (centres undefined), “inactive”.
`CCCCCCCCCCC(CO)CCCCCCCC` (centres undefined): the Potency entry is “inactive”.
Consider `C=CC(=O)OCCCC`, for which the Potency entry is “inactive”.
Same read-out and setting: as for `CCCCCC1C(=O)CCC1CC(=O)OC` (centres undefined), the entry is “inactive”; as for `FC(F)(F)C(Cl)Br` (centres undefined), “inactive”; as for `CC1(C)NC(=O)N(c2ccc([N+](=O)[O-])c(C(F)(F)F)c2)C1=O`, “inactive”.
Still for that read-out and setting: with `CCCCCCCC/C=C\CCCCCCCC(=O)O` the entry was “inactive”; with `CC(=O)[C@@]1(O)CC[C@H]2[C@@H]3C[C@H](C)C4=CC(=O)C=C[C@]4(C)[C@@]3(F)[C@@H](O)C[C@@]21C`, “inactive”.
For `Cc1cccc(Nc2ccccc2C(=O)O)c1C`, the Potency result was “inactive”.
For `CC(C)[C@@H]1CC[C@@H](C)CC1=O`, the Potency entry was “inactive”.
For `O=C(O)COCCN1CCN(C(c2ccccc2)c2ccc(Cl)cc2)CC1` (centres undefined), the Potency entry was “inactive”.
Regarding `Cc1ccc(S(=O)(=O)NCl)cc1`, the Potency entry is “inactive”.
Consider `C1CN(SSN2CCOCC2)CCO1`, for which the Potency is 54.4 µM (active).
Still for that read-out and setting: as for `c1ccc2cc3ccccc3cc2c1`, the entry is “inactive”.
Consider `O=S1(=O)CCCO1`, for which the Potency result was “inactive”.
For `Nc1ccc(O)c(N)c1`, the Potency entry was “inactive”.
Same read-out and setting: with `C=CN1CCCC1=O` the entry was “inactive”; with `Cc1ccc(C(C)(C)C)cc1`, “inactive”.
Still for that read-out and setting: as for `CC(C)(C)c1cccc(C(C)(C)C)c1O`, the entry is “inactive”.
The same measure, in the same setting: with `OCCNCCO` the entry was “inactive”; with `Cc1ccc(C(C)(C)C)c(O)c1`, 47.4 µM (active) and inactive.
On to `C=C[Si](OCCOC)(OCCOC)OCCOC`, for which the Potency result is “inactive”.
Still for that read-out and setting: with `C[C@]12CC[C@@H]3c4ccc(O)cc4CC[C@H]3[C@@H]1CC[C@H]2O` the entry was “inactive”; with `C[C@]12CC[C@@H]3c4ccc(O)cc4CC[C@H]3[C@@H]1CC[C@@H]2O`, “inactive”.
As to `Cc1ccc(C)c(O)c1`, the Potency entry is “inactive”.
On to `NCCN`, for which the Potency result was “inactive”.

System in another experiment: not listed separately
Put plainly: qHTS assay to identify small molecule antagonists of the retinoid acid receptor (RAR) signaling pathway - cell viability counter screen (AID 1159551). Also: nearly all actives have a fitted effect of over 35% in size. As to conditions: C3RL4 cells viability, ATP luminescence (CellTiter-Glo), 6 h; series mostly up to 92.4 µM. The gist of the method:
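Measured by luminescent ATP detection, viability reflects C3RL4 cells treated 6 h at 37 C with test chemicals in the presence of 1 uM (final) retinol.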
Consider `COc1ccc(C(=O)c2ccccc2O)c(O)c1`, for which the Potency result was “inactive”.
On the same count and under the same terms, with `CCCCCC=O` the entry was “inactive”; with `OC[C@@H](O)[C@@H](O[C@@H]1O[C@H](CO)[C@H](O)[C@H](O)[C@H]1O)[C@H](O)[C@@H](O)CO`, “inactive”.
Same read-out and setting: with `Nc1cc([N+](=O)[O-])ccc1C(=O)O` the entry was “inactive”; with `Cc1ccc(N)c([N+](=O)[O-])c1`, “inactive”; with `O=C(O)c1ccc(O)cc1`, “inactive”.
The same measure, in the same setting: with `O=C1OC2(c3ccccc31)c1cc(I)c(O)c(I)c1Oc1c2cc(I)c(O)c1I` the figure was 27.4 µM (active); with `IC(I)I`, “inactive”; with `CCCCCCCCCCC(CO)CCCCCCCC` (centres undefined), “inactive”.
On to `CC1(C)NC(=O)N(c2ccc([N+](=O)[O-])c(C(F)(F)F)c2)C1=O`, for which the Potency result is “inactive”.
As for `CCCCCCCC/C=C\CCCCCCCC(=O)O`, the Potency result was “inactive”.
As to `CC(=O)[C@@]1(O)CC[C@H]2[C@@H]3C[C@H](C)C4=CC(=O)C=C[C@]4(C)[C@@]3(F)[C@@H](O)C[C@@]21C`, the Potency entry is “inactive”.
Still for that read-out and setting: as for `Cc1cccc(Nc2ccccc2C(=O)O)c1C`, the entry is “inactive”; as for `O=C(O)COCCN1CCN(C(c2ccccc2)c2ccc(Cl)cc2)CC1` (centres undefined), “inactive”; as for `Cc1ccc(S(=O)(=O)NCl)cc1`, “inactive”.
In the case of `C1CN(SSN2CCOCC2)CCO1`, the Potency result was “inactive”.
Same read-out and setting: with `c1ccc2cc3ccccc3cc2c1` the entry was “inactive”; with `O=S1(=O)CCCO1`, “inactive”.
Turning to `CN(Cc1cnc2nc(N)nc(N)c2n1)c1ccc(C(=O)N[C@@H](CCC(=O)O)C(=O)O)cc1`, the Potency entry is “inactive”.
As for `C=CN1CCCC1=O`, the Potency result was “inactive”.
On to `CC(C)(C)c1cccc(C(C)(C)C)c1O`, for which the Potency entry is “inactive”.
The same measure, in the same setting: as for `C=C[Si](OCCOC)(OCCOC)OCCOC`, the entry is “inactive”.
`C[C@]12CC[C@@H]3c4ccc(O)cc4CC[C@H]3[C@@H]1CC[C@H]2O`: the Potency entry was “inactive”.
Regarding `Cc1ccc(C)c(O)c1`, the Potency entry is “inactive”.
